{
  "source": "the supplement of paper PMC10849652",
  "note": "Targets with a hit are over-represented here; the source holds about 7,900 in all. About 0.6% of all pairs of compound and target were hits.",
  "data": [
    {"compound": "CC(C)(C)Cn1c(N)nc2ccc(-c3[nH]c(C(C)(C)C)nc3-c3ccc(F)cc3)nc21 [ralimetinib]", "experiment": "log2 fold change, soluble protein after heating vs DMSO (PISA); higher = thermal stabilisation; K562 cells, 10 uM, 30 min; active = over 0.2 and 3.5 SD of the protein, either way, in both replicates (recomputed)", "method_in_brief": "(§1)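 Soluble protein was quantified by TMTpro 16plex LC-MS/MS after channel sums were equalised. It was obtained as the supernatant after 21,000xg for 90 min from pooled aliquots of K562 cells (2×10^6 cells/mL, 10 μM compound, 30 min) heated for 3 min across 48°C-58°C and extracted in PBS with 0.5% NP-40 at 4°C. Thermal stability values are relative to control samples and come from duplicates. They are given as log2 fold changes.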", "values": [
      {"target": "ROCK2 (UniProt O75116)", "sequence (O75116 whole entry, looked up)": "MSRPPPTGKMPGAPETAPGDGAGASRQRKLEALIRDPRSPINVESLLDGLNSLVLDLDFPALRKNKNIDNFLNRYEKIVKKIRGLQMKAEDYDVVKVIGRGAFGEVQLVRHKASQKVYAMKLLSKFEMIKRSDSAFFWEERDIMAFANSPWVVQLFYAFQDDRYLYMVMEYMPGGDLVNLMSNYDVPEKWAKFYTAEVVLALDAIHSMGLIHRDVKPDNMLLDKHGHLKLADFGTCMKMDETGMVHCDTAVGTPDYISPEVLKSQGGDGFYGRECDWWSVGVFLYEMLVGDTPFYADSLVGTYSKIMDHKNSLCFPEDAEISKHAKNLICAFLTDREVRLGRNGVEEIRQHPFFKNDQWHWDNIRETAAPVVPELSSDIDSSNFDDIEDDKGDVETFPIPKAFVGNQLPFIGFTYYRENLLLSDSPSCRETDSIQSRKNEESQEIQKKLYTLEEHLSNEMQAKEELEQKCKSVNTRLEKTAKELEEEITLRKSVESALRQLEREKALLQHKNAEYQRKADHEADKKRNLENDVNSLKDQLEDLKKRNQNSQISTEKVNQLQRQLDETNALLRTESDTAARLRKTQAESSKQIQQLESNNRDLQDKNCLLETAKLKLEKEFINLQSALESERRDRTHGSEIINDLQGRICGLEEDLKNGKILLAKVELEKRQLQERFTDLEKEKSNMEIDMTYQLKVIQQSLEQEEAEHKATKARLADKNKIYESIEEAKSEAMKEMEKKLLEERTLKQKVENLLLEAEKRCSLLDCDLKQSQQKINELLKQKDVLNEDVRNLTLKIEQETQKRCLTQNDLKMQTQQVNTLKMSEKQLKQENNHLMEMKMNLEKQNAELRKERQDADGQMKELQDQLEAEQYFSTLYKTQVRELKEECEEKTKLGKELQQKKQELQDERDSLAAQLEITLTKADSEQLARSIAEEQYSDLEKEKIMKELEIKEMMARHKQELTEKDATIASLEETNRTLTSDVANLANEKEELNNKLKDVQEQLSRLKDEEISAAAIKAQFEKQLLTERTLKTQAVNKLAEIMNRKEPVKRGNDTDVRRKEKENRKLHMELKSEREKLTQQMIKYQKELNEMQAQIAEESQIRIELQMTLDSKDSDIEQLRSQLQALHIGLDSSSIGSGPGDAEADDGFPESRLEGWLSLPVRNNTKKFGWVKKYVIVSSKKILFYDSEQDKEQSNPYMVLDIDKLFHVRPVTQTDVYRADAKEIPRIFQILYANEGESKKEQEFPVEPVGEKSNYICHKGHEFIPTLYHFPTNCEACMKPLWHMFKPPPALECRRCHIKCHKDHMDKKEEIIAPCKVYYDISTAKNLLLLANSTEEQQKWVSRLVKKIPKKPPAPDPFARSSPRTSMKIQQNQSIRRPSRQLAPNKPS", "log2 fold change": "0.032 (inactive)"},
      {"target": "SCCPDH (UniProt Q8NBX0)", "log2 fold change": "0.059 (inactive)"},
      {"target": "RB1 (UniProt P06400)", "log2 fold change": "-0.06 (inactive)"},
      {"target": "RAB3IL1 (UniProt Q8TBN0)", "log2 fold change": "0.064 (inactive)"},
      {"target": "SDCBP (UniProt O00560)", "sequence (O00560 whole entry, looked up)": "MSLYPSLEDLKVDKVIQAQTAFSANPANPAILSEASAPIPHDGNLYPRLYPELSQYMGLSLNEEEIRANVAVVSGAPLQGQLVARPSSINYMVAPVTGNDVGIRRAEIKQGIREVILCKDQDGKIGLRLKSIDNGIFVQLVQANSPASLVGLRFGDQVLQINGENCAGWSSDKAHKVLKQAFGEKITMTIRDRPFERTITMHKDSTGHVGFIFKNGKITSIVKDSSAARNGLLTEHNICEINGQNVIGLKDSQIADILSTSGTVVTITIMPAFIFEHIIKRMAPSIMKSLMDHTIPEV", "log2 fold change": "-0.036 (inactive)"},
      {"target": "RTN4IP1 (UniProt Q8WWV3)", "sequence (Q8WWV3 whole entry, looked up)": "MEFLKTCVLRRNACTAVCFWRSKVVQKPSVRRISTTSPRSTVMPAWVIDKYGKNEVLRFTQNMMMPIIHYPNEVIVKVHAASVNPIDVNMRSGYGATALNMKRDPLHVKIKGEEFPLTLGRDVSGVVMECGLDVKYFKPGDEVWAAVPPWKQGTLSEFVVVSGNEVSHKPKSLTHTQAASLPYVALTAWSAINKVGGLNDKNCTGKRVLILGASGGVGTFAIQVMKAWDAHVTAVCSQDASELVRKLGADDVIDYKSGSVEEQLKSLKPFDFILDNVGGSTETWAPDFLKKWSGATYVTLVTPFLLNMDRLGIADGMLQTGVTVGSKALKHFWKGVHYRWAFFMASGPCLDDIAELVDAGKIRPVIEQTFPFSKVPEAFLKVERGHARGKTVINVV", "log2 fold change": "0.034 (inactive)"},
      {"target": "SGPL1 (UniProt O95470)", "log2 fold change": "0.159 (inactive)"},
      {"target": "RPS14 (UniProt P62263)", "log2 fold change": "0.135 (inactive)"},
      {"target": "RAD51 (UniProt Q06609)", "log2 fold change": "-0.074 (inactive)"},
      {"target": "SH3GLB2 (UniProt Q9NR46)", "log2 fold change": "0.033 (inactive)"},
      {"target": "RPS5 (UniProt P46782)", "log2 fold change": "0.103 (inactive)"},
      {"target": "RAD50 isoform 2 (UniProt Q92878)", "log2 fold change": "-0.03 (inactive)"},
      {"target": "RPS13 (UniProt P62277)", "log2 fold change": "0.13 (inactive)"},
      {"target": "RHOA (UniProt P61586)", "log2 fold change": "0.251 (inactive)"},
      {"target": "SLC12A9 (UniProt Q9BXP2)", "log2 fold change": "-0.106 (inactive)"},
      {"target": "SCG3 (UniProt Q8WXD2)", "log2 fold change": "0.061 (inactive)"},
      {"target": "RSF1 (UniProt Q96T23)", "sequence (Q96T23 whole entry, looked up)": "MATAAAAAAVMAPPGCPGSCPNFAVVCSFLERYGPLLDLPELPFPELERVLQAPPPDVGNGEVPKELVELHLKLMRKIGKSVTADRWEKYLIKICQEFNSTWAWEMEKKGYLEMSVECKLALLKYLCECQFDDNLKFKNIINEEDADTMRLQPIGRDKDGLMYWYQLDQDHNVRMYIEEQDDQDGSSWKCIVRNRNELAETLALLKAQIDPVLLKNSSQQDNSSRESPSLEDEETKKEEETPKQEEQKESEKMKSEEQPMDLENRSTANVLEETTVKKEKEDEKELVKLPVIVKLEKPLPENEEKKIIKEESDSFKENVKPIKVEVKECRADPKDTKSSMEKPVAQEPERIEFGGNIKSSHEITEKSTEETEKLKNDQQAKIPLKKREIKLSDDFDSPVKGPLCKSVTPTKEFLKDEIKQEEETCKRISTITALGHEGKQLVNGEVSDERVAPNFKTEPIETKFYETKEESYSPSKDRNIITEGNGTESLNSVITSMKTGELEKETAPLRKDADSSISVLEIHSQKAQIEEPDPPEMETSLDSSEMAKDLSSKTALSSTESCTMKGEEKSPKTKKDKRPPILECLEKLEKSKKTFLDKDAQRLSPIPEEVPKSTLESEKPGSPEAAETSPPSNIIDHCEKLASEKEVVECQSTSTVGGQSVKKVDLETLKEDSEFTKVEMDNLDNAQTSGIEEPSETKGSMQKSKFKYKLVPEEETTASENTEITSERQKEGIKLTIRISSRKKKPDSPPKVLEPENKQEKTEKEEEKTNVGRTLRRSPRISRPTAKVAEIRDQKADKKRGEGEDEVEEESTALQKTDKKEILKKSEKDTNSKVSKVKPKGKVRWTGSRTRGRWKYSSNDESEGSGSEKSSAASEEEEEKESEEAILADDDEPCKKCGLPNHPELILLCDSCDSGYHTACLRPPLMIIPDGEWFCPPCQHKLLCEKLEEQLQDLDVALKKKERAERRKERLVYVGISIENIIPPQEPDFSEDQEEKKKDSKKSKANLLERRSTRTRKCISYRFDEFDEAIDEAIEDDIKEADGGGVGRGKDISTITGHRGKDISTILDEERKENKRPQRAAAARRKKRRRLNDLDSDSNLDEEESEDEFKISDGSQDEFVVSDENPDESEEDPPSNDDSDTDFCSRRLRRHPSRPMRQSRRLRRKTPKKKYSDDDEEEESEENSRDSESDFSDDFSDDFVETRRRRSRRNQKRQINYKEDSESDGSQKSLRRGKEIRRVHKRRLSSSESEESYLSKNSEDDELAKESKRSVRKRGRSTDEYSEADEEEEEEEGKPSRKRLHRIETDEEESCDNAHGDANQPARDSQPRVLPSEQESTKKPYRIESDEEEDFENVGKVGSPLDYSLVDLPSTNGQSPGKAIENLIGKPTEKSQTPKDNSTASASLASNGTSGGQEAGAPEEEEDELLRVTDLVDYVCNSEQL", "log2 fold change": "0.019 (inactive)"},
      {"target": "RPS3 (UniProt P23396)", "log2 fold change": "0.034 (inactive)"},
      {"target": "RPS6KA1 isoform 2 (UniProt Q15418)", "log2 fold change": "-0.429 (active)"},
      {"target": "RRAGC (UniProt Q9HB90)", "log2 fold change": "-0.056 (inactive)"},
      {"target": "SERINC3 (UniProt Q13530)", "log2 fold change": "-0.14 (inactive)"},
      {"target": "RBM25 (UniProt P49756)", "log2 fold change": "0.102 (inactive)"},
      {"target": "SKP1 (UniProt P63208)", "sequence (P63208 whole entry, looked up)": "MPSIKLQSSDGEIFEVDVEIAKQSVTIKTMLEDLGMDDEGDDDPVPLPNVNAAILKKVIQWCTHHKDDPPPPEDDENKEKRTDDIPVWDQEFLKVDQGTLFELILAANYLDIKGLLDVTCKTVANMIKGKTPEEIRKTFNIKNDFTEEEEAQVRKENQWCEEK", "log2 fold change": "-0.02 (inactive)"},
      {"target": "RARS (UniProt P54136)", "sequence (P54136 whole entry, looked up)": "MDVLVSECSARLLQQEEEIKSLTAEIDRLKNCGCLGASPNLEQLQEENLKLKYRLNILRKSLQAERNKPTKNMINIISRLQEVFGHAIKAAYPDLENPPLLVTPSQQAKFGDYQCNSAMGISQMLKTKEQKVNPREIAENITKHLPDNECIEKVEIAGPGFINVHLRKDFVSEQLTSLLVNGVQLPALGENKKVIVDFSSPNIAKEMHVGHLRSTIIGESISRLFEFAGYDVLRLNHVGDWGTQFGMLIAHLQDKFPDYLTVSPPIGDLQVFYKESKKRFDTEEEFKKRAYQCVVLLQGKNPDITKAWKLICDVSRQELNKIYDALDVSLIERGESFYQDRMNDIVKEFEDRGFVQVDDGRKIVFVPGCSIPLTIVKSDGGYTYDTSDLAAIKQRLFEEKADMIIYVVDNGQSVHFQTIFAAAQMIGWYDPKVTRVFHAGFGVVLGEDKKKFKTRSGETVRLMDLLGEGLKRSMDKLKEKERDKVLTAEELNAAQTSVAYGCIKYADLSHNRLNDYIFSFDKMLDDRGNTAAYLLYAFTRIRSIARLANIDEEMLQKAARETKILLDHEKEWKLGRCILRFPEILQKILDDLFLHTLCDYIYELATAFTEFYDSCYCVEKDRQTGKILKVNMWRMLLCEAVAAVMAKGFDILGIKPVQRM", "log2 fold change": "0.097 (inactive)"},
      {"target": "RDH11 (UniProt Q8TC12)", "log2 fold change": "0.059 (inactive)"},
      {"target": "RPS15 (UniProt P62841)", "log2 fold change": "0.076 (inactive)"},
      {"target": "RPS18 (UniProt P62269)", "log2 fold change": "0.055 (inactive)"},
      {"target": "RETSAT (UniProt Q6NUM9)", "log2 fold change": "0.012 (inactive)"},
      {"target": "RMC1 (UniProt Q96DM3)", "log2 fold change": "-0.025 (inactive)"},
      {"target": "SAAL1 (UniProt Q96ER3)", "log2 fold change": "-0.033 (inactive)"},
      {"target": "RPA1 (UniProt P27694)", "log2 fold change": "-0.008 (inactive)"},
      {"target": "RAC1 (UniProt P63000)", "log2 fold change": "-0.01 (inactive)"},
      {"target": "SDHC (UniProt Q99643)", "sequence (Q99643 whole entry, looked up)": "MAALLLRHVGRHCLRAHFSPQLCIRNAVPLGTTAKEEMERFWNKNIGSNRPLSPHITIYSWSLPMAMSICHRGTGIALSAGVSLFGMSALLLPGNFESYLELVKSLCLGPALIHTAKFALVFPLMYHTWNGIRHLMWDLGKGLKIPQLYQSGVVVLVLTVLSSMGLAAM", "log2 fold change": "-0.055 (inactive)"},
      {"target": "SERPINA7 (UniProt P05543)", "sequence (P05543 whole entry, looked up)": "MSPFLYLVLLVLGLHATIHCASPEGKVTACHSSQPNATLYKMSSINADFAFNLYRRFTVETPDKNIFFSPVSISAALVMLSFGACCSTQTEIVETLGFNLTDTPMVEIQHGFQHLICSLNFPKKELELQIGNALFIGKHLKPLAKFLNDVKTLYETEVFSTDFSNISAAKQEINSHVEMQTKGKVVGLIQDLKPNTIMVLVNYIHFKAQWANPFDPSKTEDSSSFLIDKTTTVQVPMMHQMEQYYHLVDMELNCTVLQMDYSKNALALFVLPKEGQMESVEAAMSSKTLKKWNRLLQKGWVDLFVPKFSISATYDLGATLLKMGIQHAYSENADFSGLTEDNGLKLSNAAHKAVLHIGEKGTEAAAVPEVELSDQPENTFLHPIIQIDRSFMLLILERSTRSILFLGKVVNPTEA", "log2 fold change": "-0.062 (inactive)"}
    ]},
    {"compound": "CC(C)(O)CC(=O)NCCn1ccc2ncnc(Nc3ccc(Oc4cccc(C(F)(F)F)c4)c(Cl)c3)c21", "experiment": "log2 fold change, soluble protein after heating vs DMSO (PISA); higher = thermal stabilisation; K562 cells, 10 uM, 30 min; active = over 0.2 and 3.5 SD of the protein, either way, in both replicates (recomputed)", "method_in_brief": "as §1", "values": [
      {"target": "ROCK2 (UniProt O75116)", "log2 fold change": "-0.049 (inactive)"},
      {"target": "SCCPDH (UniProt Q8NBX0)", "log2 fold change": "0.156 (inactive)"},
      {"target": "RB1 (UniProt P06400)", "log2 fold change": "-0.054 (inactive)"},
      {"target": "RAB3IL1 (UniProt Q8TBN0)", "log2 fold change": "-0.036 (inactive)"},
      {"target": "SDCBP (UniProt O00560)", "log2 fold change": "-0.064 (inactive)"},
      {"target": "RTN4IP1 (UniProt Q8WWV3)", "log2 fold change": "-0.046 (inactive)"},
      {"target": "SGPL1 (UniProt O95470)", "log2 fold change": "0.017 (inactive)"},
      {"target": "RPS14 (UniProt P62263)", "log2 fold change": "-0.014 (inactive)"},
      {"target": "RAD51 (UniProt Q06609)", "log2 fold change": "-0.059 (inactive)"},
      {"target": "SH3GLB2 (UniProt Q9NR46)", "log2 fold change": "0.028 (inactive)"},
      {"target": "RPS5 (UniProt P46782)", "log2 fold change": "0 (inactive)"},
      {"target": "RAD50 isoform 2 (UniProt Q92878)", "log2 fold change": "-0.003 (inactive)"},
      {"target": "RPS13 (UniProt P62277)", "log2 fold change": "0.071 (inactive)"},
      {"target": "RHOA (UniProt P61586)", "log2 fold change": "-0.034 (inactive)"},
      {"target": "SLC12A9 (UniProt Q9BXP2)", "log2 fold change": "-0.012 (inactive)"},
      {"target": "SCG3 (UniProt Q8WXD2)", "log2 fold change": "0.039 (inactive)"},
      {"target": "RSF1 (UniProt Q96T23)", "log2 fold change": "-0.175 (inactive)"},
      {"target": "RPS3 (UniProt P23396)", "log2 fold change": "0.005 (inactive)"},
      {"target": "RPS6KA1 isoform 2 (UniProt Q15418)", "log2 fold change": "-0.092 (inactive)"},
      {"target": "RRAGC (UniProt Q9HB90)", "log2 fold change": "0.004 (inactive)"},
      {"target": "SERINC3 (UniProt Q13530)", "log2 fold change": "-0.304 (inactive)"},
      {"target": "RBM25 (UniProt P49756)", "log2 fold change": "-0.044 (inactive)"},
      {"target": "SKP1 (UniProt P63208)", "log2 fold change": "-0.045 (inactive)"},
      {"target": "RARS (UniProt P54136)", "log2 fold change": "-0.001 (inactive)"},
      {"target": "RDH11 (UniProt Q8TC12)", "log2 fold change": "-0.126 (inactive)"},
      {"target": "RPS15 (UniProt P62841)", "log2 fold change": "0.103 (inactive)"},
      {"target": "RPS18 (UniProt P62269)", "log2 fold change": "0.06 (inactive)"},
      {"target": "RETSAT (UniProt Q6NUM9)", "log2 fold change": "0.178 (inactive)"},
      {"target": "RMC1 (UniProt Q96DM3)", "log2 fold change": "-0.002 (inactive)"},
      {"target": "SAAL1 (UniProt Q96ER3)", "log2 fold change": "-0.112 (inactive)"},
      {"target": "RPA1 (UniProt P27694)", "log2 fold change": "-0.053 (inactive)"},
      {"target": "RAC1 (UniProt P63000)", "log2 fold change": "0.27 (inactive)"},
      {"target": "SDHC (UniProt Q99643)", "log2 fold change": "-0.185 (inactive)"},
      {"target": "SERPINA7 (UniProt P05543)", "log2 fold change": "0.314 (inactive)"}
    ]},
    {"compound": "CC(C)C1=C2N=C(C=C(N2N=C1)NCC3=CC=CC=C3)NCCCCCCN", "experiment": "log2 fold change, soluble protein after heating vs DMSO (PISA); higher = thermal stabilisation; K562 cells, 10 uM, 30 min; active = over 0.2 and 3.5 SD of the protein, either way, in both replicates (recomputed)", "method_in_brief": "as §1", "values": [
      {"target": "ROCK2 (UniProt O75116)", "log2 fold change": "-0.138 (inactive)"},
      {"target": "SCCPDH (UniProt Q8NBX0)", "log2 fold change": "0.038 (inactive)"},
      {"target": "RB1 (UniProt P06400)", "log2 fold change": "-0.386 (active)"},
      {"target": "RAB3IL1 (UniProt Q8TBN0)", "log2 fold change": "-0.014 (inactive)"},
      {"target": "SDCBP (UniProt O00560)", "log2 fold change": "-0.671 (active)"},
      {"target": "RTN4IP1 (UniProt Q8WWV3)", "log2 fold change": "0.063 (inactive)"},
      {"target": "SGPL1 (UniProt O95470)", "log2 fold change": "0.06 (inactive)"},
      {"target": "RPS14 (UniProt P62263)", "log2 fold change": "-0.016 (inactive)"},
      {"target": "RAD51 (UniProt Q06609)", "log2 fold change": "-0.016 (inactive)"},
      {"target": "SH3GLB2 (UniProt Q9NR46)", "log2 fold change": "-0.27 (active)"},
      {"target": "RPS5 (UniProt P46782)", "log2 fold change": "-0.015 (inactive)"},
      {"target": "RAD50 isoform 2 (UniProt Q92878)", "log2 fold change": "-0.002 (inactive)"},
      {"target": "RPS13 (UniProt P62277)", "log2 fold change": "-0.031 (inactive)"},
      {"target": "RHOA (UniProt P61586)", "log2 fold change": "0.063 (inactive)"},
      {"target": "SLC12A9 (UniProt Q9BXP2)", "log2 fold change": "-0.165 (inactive)"},
      {"target": "SCG3 (UniProt Q8WXD2)", "log2 fold change": "0.203 (inactive)"},
      {"target": "RSF1 (UniProt Q96T23)", "log2 fold change": "-0.114 (inactive)"},
      {"target": "RPS3 (UniProt P23396)", "log2 fold change": "-0.096 (inactive)"},
      {"target": "RPS6KA1 isoform 2 (UniProt Q15418)", "log2 fold change": "-0.164 (inactive)"},
      {"target": "RRAGC (UniProt Q9HB90)", "log2 fold change": "-0.18 (inactive)"},
      {"target": "SERINC3 (UniProt Q13530)", "log2 fold change": "-0.399 (active)"},
      {"target": "RBM25 (UniProt P49756)", "log2 fold change": "0.026 (inactive)"},
      {"target": "SKP1 (UniProt P63208)", "log2 fold change": "0.068 (inactive)"},
      {"target": "RARS (UniProt P54136)", "log2 fold change": "-0.545 (active)"},
      {"target": "RDH11 (UniProt Q8TC12)", "log2 fold change": "-0.74 (active)"},
      {"target": "RPS15 (UniProt P62841)", "log2 fold change": "-0.043 (inactive)"},
      {"target": "RPS18 (UniProt P62269)", "log2 fold change": "-0.043 (inactive)"},
      {"target": "RETSAT (UniProt Q6NUM9)", "log2 fold change": "-0.048 (inactive)"},
      {"target": "RMC1 (UniProt Q96DM3)", "log2 fold change": "-0.209 (inactive)"},
      {"target": "SAAL1 (UniProt Q96ER3)", "log2 fold change": "0.012 (inactive)"},
      {"target": "RPA1 (UniProt P27694)", "log2 fold change": "-0.019 (inactive)"},
      {"target": "RAC1 (UniProt P63000)", "log2 fold change": "0.051 (inactive)"},
      {"target": "SDHC (UniProt Q99643)", "log2 fold change": "0.012 (inactive)"},
      {"target": "SERPINA7 (UniProt P05543)", "log2 fold change": "0.066 (inactive)"}
    ]}
  ]
}
